Among all 260,000 compounds or so, about 1,500 (0.58%) were called active. Inconclusive results (about 5%) are left out.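 How the source made its calls: active means inhibition above a set limit at one or more doses, reproduced on every date tested; inconclusive means results disagree between test dates, or hit never tested in dose response; inactive means the rest.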 The list is a sample of the results. Potency and affinity values are given separately.
What follows are compounds tested against Virion infectivity factor (Human immunodeficiency virus type 1 group M subtype B (isolate BH10)) + Virion infectivity factor (Human immunodeficiency virus type 1 group M subtype B (isolate BRU/LAI)) + Virion infectivity factor (Human immunodeficiency virus type 1 group M subtype B (isolate PCV12)) + Virion infectivity factor (Human immunodeficiency virus type 1 group M subtype B (isolate HXB2)) + DNA dC->dU-editing enzyme APOBEC-3G (Homo sapiens) (UniProt P69720+P69721+P69722+P69723+Q9HC16) (assay: inhibitors of Vif binding to APOBEC3G peptide, primary screen, biochemical, TR-FRET, GST-Vif 1-94, biotin-A3G peptide, dose response retest (AID 1117319;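 further: Vif residues 1-94 fused to GST binding biotinylated APOBEC3G peptide 110-148; 0% = full assay without inhibitor and 100% = GST in place of GST-Vif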)). Conditions: hits give high values.
`CC(NS(=O)(=O)c1ccccc1)C(=O)Nc1ccc2c(c1)OCCO2` (stereo not drawn) was tested, and the inhibition was 0.08% (inactive). With `CC(=O)NCCn1c(SCc2ccccc2F)nc2ccccc2c1=O` the inhibition was -4.55% (inactive). In the case of `O=C(CSc1nc2sc3c(c2c(=O)[nH]1)CCC3)NCCO`, the inhibition is reported as -6.15% (inactive). With `O=C(Cc1ccccc1)Nc1ccccc1C(=O)Nc1ccccc1` the inhibition was 9.21% (inactive). `O=C(CC12CC3CC(CC(C3)C1)C2)NCc1ccccc1` was tested, and the inhibition was 0.11% (inactive). `O=C1Nc2ccccc2N2CCCC12` (stereo not drawn) was tested, and the inhibition was -3.06% (inactive). `FC(F)(F)c1ccc2c(c1)NCC1CCCN21` (stereo not drawn) was tested, and the inhibition was 32.5% (inactive). `COc1ccc(CNC(=O)C(C)N(C)Cc2cccc(F)c2)cc1` (stereo not drawn) was tested, and the inhibition was -5.46% (inactive). In the case of `CCNc1ccc(C(=O)NN=C2CCCC2)cc1[N+](=O)[O-]`, the inhibition is reported as 4.6% (inactive). `Cc1ccc(C)c(NC(=O)CSc2nc3[nH]ncc3c(=O)[nH]2)c1` was tested, and the inhibition was 8.18% (inactive). In the case of `COc1cc(OC)c(-c2noc(C(=O)OC(C)(C)C)c2C(=O)OC(C)(C)C)c(OC)c1`, the inhibition is reported as -1.31% (inactive). With `COc1ccccc1N1C(=O)S/C(=C\c2ccc(C)s2)C1=O` the inhibition was -7.12% (inactive). For `O=C(/C=C/c1ccc([N+](=O)[O-])s1)N1CCN(c2ccccc2)CC1`, the inhibition was 2.14% (inactive). `Cc1ccc(N2NC(=O)/C(=C\c3cc4c(cc3[N+](=O)[O-])OCO4)C2=O)cc1C` was tested, and the inhibition was 27.7% (inactive). `COc1ccccc1NC(=O)C(=O)N/N=C/c1ccc([N+](=O)[O-])s1` was tested, and the inhibition was -6.16% (inactive). For `COc1cccc(/C=C2/C(=O)NN(c3ccccc3)C2=O)c1`, the inhibition was 0.84% (inactive). In the case of `O=C1N/C(=C/c2ccc(Br)s2)C(=O)N1c1ccccc1`, the inhibition is reported as -0.93% (inactive). `COc1cccc(N2C(=O)/C(=C\c3cccs3)NC2=S)c1` was tested, and the inhibition was 7.97% (inactive). In the case of `O=C1NC(=S)N/C1=C/c1cc2c(cc1[N+](=O)[O-])OCO2`, the inhibition is reported as -9.06% (inactive). For `CCOC(=O)C1=C(CC)Nc2ccccc2N=C1NC(=O)c1ccc(S(=O)(=O)N2CCOCC2)cc1`, the inhibition was -4.07% (inactive). For `O=c1nc2n(c3ccc([N+](=O)[O-])cc13)CCCCC2`, the inhibition was -7.12% (inactive). For `CCOC(=O)N1CCC(NC(=O)c2cc(S(=O)(=O)N3CCc4ccccc43)cn2C)CC1`, the inhibition was -4.57% (inactive). With `CCOC(=O)C1=C(C)N(C[C@@H]2CC[C@@H](Cc3ccc(-c4ccccc4)cc3)O2)C(=O)NC1c1ccc(SCc2ccco2)c([N+](=O)[O-])c1` (stereo partly drawn) the inhibition was 30.7% (inactive). In the case of `Cc1nc2c(s1)sc1ccccc12`, the inhibition is reported as -4.72% (inactive). `C=CC(=O)NC(C)(C)CCN1CCOCC1` was tested, and the inhibition was 0.07% (inactive). For `CCc1cccc(C)c1NC(=O)CO/N=C(\N)CC(=O)NC1CCCCC1`, the inhibition was -0.04% (inactive). In the case of `O=C1C=CC(=Nc2ccc3c(c2)C(=O)c2ccccc2-3)O1`, the inhibition is reported as -2.81% (inactive). For `O=[N+]([O-])c1ccccc1C=NNc1ccccc1`, the inhibition was -8.57% (inactive). In the case of `COc1ccc(CC(NC(C)=O)C(=O)NC2CCN(S(=O)(=O)c3ccccc3)CC2)c(OC)c1` (stereo not drawn), the inhibition is reported as 3.28% (inactive). `O=C(COC(=O)C12CC3CC(CC(Br)(C3)C1)C2)N1CCOCC1` was tested, and the inhibition was 4.7% (inactive). For `Cc1cc(=O)oc2cc(OCC(=O)N3CCCc4ccccc43)ccc12`, the inhibition was -3.74% (inactive). `COCCCNc1nc2nonc2nc1N1CCC(C(C)N2CCOCC2)CC1` (stereo not drawn) was tested, and the inhibition was -10.9% (inactive). In the case of `CN1CCN(C(=O)c2ccc3nc(-c4ccccc4)c(-c4ccccc4)nc3c2)CC1`, the inhibition is reported as 5.63% (inactive). In the case of `O=C(c1ccco1)N1CCN(c2ncccn2)CC1`, the inhibition is reported as 5.99% (inactive). With `O=C(c1cccc(C(=O)N2CCN(c3ncccn3)CC2)c1)N1CCN(c2ncccn2)CC1` the inhibition was 17.4% (inactive). With `CCN1CCN(C(=O)c2ccc3nc(-c4ccccc4)c(-c4ccccc4)nc3c2)CC1` the inhibition was -0.29% (inactive). For `O=C(COc1ccccc1)NC(Cc1c[nH]c2ccccc12)C(=O)O` (stereo not drawn), the inhibition was 7.79% (inactive). For `c1ccc(-c2noc(CCC3CCCC3)n2)cc1`, the inhibition was -1.6% (inactive). With `Cc1c(C(=O)N2CCCCCC2)oc2ccccc12` the inhibition was 30.7% (inactive). With `Cc1cc(C)nc(N/N=C/c2ccc(Cl)cc2)n1` the inhibition was -3.39% (inactive). With `Cc1cc(C)nc(NN=CC2=C(N3CCOCC3)/C(=C/c3ccc(Cl)cc3)CC2)n1` the inhibition was 17.2% (inactive). In the case of `CN(C)CCNC(=O)c1ccc(CS(=O)(=O)c2c(Cl)cccc2Cl)o1`, the inhibition is reported as 3.4% (inactive). `COC(CNC(=O)c1ccc(CS(=O)(=O)c2c(Cl)cccc2Cl)o1)OC` was tested, and the inhibition was -0.54% (inactive). `CC(=O)c1cccc(NC(=O)N2CCCC2C(=O)NC2CCCCC2)c1` (stereo not drawn) was tested, and the inhibition was -4.16% (inactive). `CCOc1ccc2nc(NC(=O)CSc3nc4c(c(=O)n(C)c(=O)n4C)n3C(C)C)sc2c1` was tested, and the inhibition was 18.8% (inactive). For `CCC(=O)c1ccc(N2CCN(C(=O)c3cccc(F)c3)CC2)c(F)c1`, the inhibition was -9.86% (inactive). With `O=C(c1cccc(C(=O)N2CCN(c3ccccc3F)CC2)c1)N1CCN(c2ccccc2F)CC1` the inhibition was -8.59% (inactive). `CCOC(=O)C1CCN(CC(O)COCc2ccc(Cl)cc2)CC1` (stereo not drawn) was tested, and the inhibition was 8.82% (inactive). In the case of `O=S(=O)(/C=C/c1ccccc1)N1CCN(c2cccc(Cl)c2)CC1`, the inhibition is reported as -3.95% (inactive). For `O=C(Nc1nc(-c2cccs2)c(-c2ccccc2)s1)c1ccco1`, the inhibition was 2.82% (inactive). With `O=C(Nc1nnc(-c2ccco2)s1)C1CCCCC1` the inhibition was 22.7% (inactive). With `CS(=O)(=O)c1ccc2nc(NC(=O)c3ccco3)sc2c1` the inhibition was 8.25% (inactive). `O=C(NC(=S)Nc1nc2ccc(F)cc2s1)c1ccco1` was tested, and the inhibition was 9.98% (inactive). For `O=C(Nc1ccc(F)cc1F)c1cc(-c2ccco2)on1`, the inhibition was 5.56% (inactive). `COc1ccc(C(=O)Nc2nnc(-c3ccco3)s2)cc1` was tested, and the inhibition was -3.84% (inactive). With `O=C(Nc1nnc(-c2ccco2)s1)C1CC1` the inhibition was 12.1% (inactive). For `Cc1ccc(C(=O)Nc2nc(-c3ccco3)c(-c3ccco3)s2)o1`, the inhibition was 23.7% (inactive). `COc1ccc(CNC(=O)N[C@@H](CC(C)C)C(=O)O)cc1OC` was tested, and the inhibition was -2.37% (inactive). In the case of `CCCc1cc(=O)[nH]c(SCC(=O)NCC2COc3ccccc3O2)n1` (stereo not drawn), the inhibition is reported as -7.96% (inactive). With `COc1cnc(-c2ccccn2)[nH]c1=O` the inhibition was 2.61% (inactive). `O=C(Cn1nnc(-c2ccccc2F)n1)NCc1ccco1` was tested, and the inhibition was 10.4% (inactive). For `COc1ccc(CCNS(=O)(=O)c2ccc(OC)cc2)cc1`, the inhibition was -5.66% (inactive). With `Cc1[nH]c2ccc(Br)cc2c(=O)c1CN1CCCCCC1` the inhibition was -12.9% (inactive). With `CC1CCCN(S(=O)(=O)Cc2ccc(Cl)cc2)C1` (stereo not drawn) the inhibition was 4.49% (inactive). For `COc1ccc(COc2ccsc2C(=O)Nc2ccc(Cl)cc2)cc1`, the inhibition was -8.53% (inactive). In the case of `[O-][n+]1cccc2cccc(O)c21`, the inhibition is reported as -10.3% (inactive). In the case of `Cc1ccc2cccc(O)c2[n+]1[O-]`, the inhibition is reported as 18.8% (inactive). In the case of `C/C(=N\NC=O)c1ccncc1`, the inhibition is reported as -3.47% (inactive). With `COc1ccc(CC(=O)N(C)C2CCCCC2)cc1S(=O)(=O)N1CCOCC1` the inhibition was 1.22% (inactive). In the case of `COc1ccc2c(OC)cc(=O)n(C)c2c1`, the inhibition is reported as 6.19% (inactive). For `COc1ccc2c(c1)c1ccccc1n2C`, the inhibition was 1.57% (inactive). With `Cc1ccc2c(c1)c1c(n2C)C(=O)CCC1` the inhibition was -2% (inactive). For `Cc1ccc2c(C)c(C)c(=O)n(C)c2c1`, the inhibition was -6.81% (inactive). In the case of `Cc1cc(=O)n(C)c2ccccc12`, the inhibition is reported as -5.08% (inactive). `COc1ccc2[nH]c(C)cc(=O)c2c1` was tested, and the inhibition was -0.89% (inactive). In the case of `COc1ccc2[nH]c3ccccc3c2c1`, the inhibition is reported as 1.16% (inactive). With `Cc1ccc(C)c2c1c1ccccc1n2C` the inhibition was -3.59% (inactive). In the case of `Cc1c(NC(=O)c2cc(-c3ccccc3)nc3ccccc23)c(=O)n(-c2ccccc2)n1C`, the inhibition is reported as -2.43% (inactive). For `CC1=C(C(=O)OCc2ccccc2)C(c2ccccc2Br)NC(=O)N1` (stereo not drawn), the inhibition was -2.14% (inactive). With `COc1ccccc1C(O)(c1ccccc1)C(CN1CCOCC1)c1ccccc1` (stereo not drawn) the inhibition was 3.77% (inactive). In the case of `COc1ccc(NC(=O)c2cc(-c3ccccc3)nc3c2c(C)nn3-c2ccccc2)c(OC)c1`, the inhibition is reported as 1.03% (inactive). In the case of `COC(=O)Cc1[nH]nc2c1C(C1C=CCCC1)C(C#N)=C(N)O2` (stereo not drawn), the inhibition is reported as 7.26% (inactive). In the case of `COc1ccc(C2/C=C\CN(C(=O)C3CC3)[C@H](Cc3ccccc3)C(=O)N2Cc2ccc(F)cc2)cc1` (stereo partly drawn), the inhibition is reported as 7.45% (inactive). In the case of `CC1CCN(C(=O)CSc2nnc(-c3ccncc3)n2C)CC1`, the inhibition is reported as 8.77% (inactive). `COc1cc(OC)cc(C(=O)NC2CCN(CCCOc3ccccc3)CC2)c1` was tested, and the inhibition was -2.34% (inactive). `CCN(CC(=O)Nc1ccc(NC(C)=O)cc1)C(=O)c1ccc2ccccc2c1` was tested, and the inhibition was 8.12% (inactive). With `Nc1c(C(=O)CSc2nnc(-c3ccccc3F)o2)c(=O)[nH]c(=O)n1C1CC1` the inhibition was -9.99% (inactive). `Cn1c2ccccc2c2c(=O)oc3ccccc3c21` was tested, and the inhibition was -5.39% (inactive). For `CC(=O)n1c2ccccc2c2c1c1ccccc1n2C`, the inhibition was -6.7% (inactive). For `CCOc1ccccc1NC(=O)Nc1cccc(S(N)(=O)=O)c1`, the inhibition was 1.28% (inactive). In the case of `O=C(/C=C/c1ccccc1)c1ccc2c(c1)OCO2`, the inhibition is reported as -5.81% (inactive). For `CCOc1ccc(-n2c(=O)c3c4c(sc3n(CC(=O)NCc3ccco3)c2=O)CCC4)cc1`, the inhibition was -4.88% (inactive). For `Cc1sc2c(c1C)c(=O)n(-c1ccc(F)cc1)c(=O)n2CC(=O)NCc1ccco1`, the inhibition was -4.06% (inactive). For `C=CC(=O)N1C/C(=C/c2ccccc2)C(=O)/C(=C\c2ccccc2)C1`, the inhibition was 6.41% (inactive). `CCOC(=O)N1C/C(=C\c2ccccc2)C(=O)/C(=C/c2ccccc2)C1` was tested, and the inhibition was 1.34% (inactive). For `CC(C)CCNC(=O)C(=O)NCc1ccccc1`, the inhibition was 21.7% (inactive). For `COc1ccc(NC(=O)COC(=O)CCSc2ccccc2)cc1`, the inhibition was -0.53% (inactive). In the case of `COc1ccc(NC(=O)CCSc2ccc(F)cc2)cc1`, the inhibition is reported as 29.9% (inactive).

From PubChem BioAssay AID1117319 (Southern Research Institute, 2015)
